# From PubChem BioAssay
# Calls of active or inactive are those of the source.
# Assays:
# [1] = anti-His antibody binders, primary screen, artefact control for SMM control protein annotation, biochemical, small-molecule microarray, 635 nm fluorescence (AID 1128); settings: anti-His Alexa647 antibody binding, higher = more signal;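 note: score merges feature fluorescence with signal-to-noise for each printed compound spot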
# [2] = tested on: Human papillomavirus type 1a E7 protein (residues 1-88); assay: HPV1a E7 small-molecule binders, primary screen, biochemical, small-molecule microarray, residues 1-88, 635 nm (AID 1129); settings: small-molecule microarray binding, fluorescence 635 nm; higher = more signal
# [3] = molecular target: Focal adhesion kinase 1 (Homo sapiens) (UniProt Q05397); assay: small-molecule microarray binders of FAK, primary screen, biochemical, 635/667 nm fluorescence, BSA, DTT (AID 1130); settings: PTK2 binding, 635 nm fluorescence, higher = more signal;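 note: composite of spot emission at 667 nm and signal to noise over triplicate slides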
# Chain of Focal adhesion kinase 1 (Homo sapiens) (Q05397 whole entry, looked up): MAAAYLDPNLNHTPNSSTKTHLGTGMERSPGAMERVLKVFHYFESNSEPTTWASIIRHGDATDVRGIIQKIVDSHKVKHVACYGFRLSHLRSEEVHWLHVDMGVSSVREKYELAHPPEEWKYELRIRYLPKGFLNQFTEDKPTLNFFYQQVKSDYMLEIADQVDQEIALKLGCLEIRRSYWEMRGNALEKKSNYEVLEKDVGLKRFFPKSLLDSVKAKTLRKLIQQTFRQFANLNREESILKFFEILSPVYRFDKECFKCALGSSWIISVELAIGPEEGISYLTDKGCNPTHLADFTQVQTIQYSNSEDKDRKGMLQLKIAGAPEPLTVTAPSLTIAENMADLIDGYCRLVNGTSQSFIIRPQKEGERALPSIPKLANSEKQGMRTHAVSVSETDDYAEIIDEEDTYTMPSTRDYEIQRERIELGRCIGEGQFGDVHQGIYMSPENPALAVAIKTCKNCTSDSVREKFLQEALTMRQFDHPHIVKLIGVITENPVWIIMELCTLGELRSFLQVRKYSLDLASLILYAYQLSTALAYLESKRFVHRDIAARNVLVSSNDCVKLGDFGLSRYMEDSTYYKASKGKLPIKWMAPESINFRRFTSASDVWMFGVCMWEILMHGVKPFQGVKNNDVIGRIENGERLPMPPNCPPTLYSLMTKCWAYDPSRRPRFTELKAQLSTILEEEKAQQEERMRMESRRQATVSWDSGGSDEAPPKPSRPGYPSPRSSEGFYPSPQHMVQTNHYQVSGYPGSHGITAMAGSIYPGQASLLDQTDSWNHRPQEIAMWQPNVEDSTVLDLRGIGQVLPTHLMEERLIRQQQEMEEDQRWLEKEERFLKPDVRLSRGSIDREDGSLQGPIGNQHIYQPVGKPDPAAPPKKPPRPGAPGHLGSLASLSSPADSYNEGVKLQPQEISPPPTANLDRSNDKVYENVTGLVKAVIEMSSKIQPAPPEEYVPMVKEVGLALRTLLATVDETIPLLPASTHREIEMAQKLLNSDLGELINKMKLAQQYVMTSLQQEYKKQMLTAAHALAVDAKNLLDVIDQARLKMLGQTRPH
# [4] = tested on: Fibrinogen (Alexa647-labelled); assay: fibrinogen binders on compound microarrays, profiling panel, artefact control for SMM control-protein annotation, biochemical, small-molecule microarray, 635/667 nm fluorescence (AID 1131); settings: fibrinogen-A647 binding fluorescence, higher = more signal;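 note: z-score merges 667 nm fluorescence with per-spot signal-to-noise over triplicate slides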
# [5] = molecular target: Follistatin (Homo sapiens) (UniProt P19883); assay: follistatin binders on small-molecule microarrays, primary screen, biochemical, small-molecule microarray, 635/667 nm fluorescence (AID 1132); settings: FST binding, 635 nm fluorescence, higher = more signal
# Chain of Follistatin (Homo sapiens) (P19883 whole entry, looked up): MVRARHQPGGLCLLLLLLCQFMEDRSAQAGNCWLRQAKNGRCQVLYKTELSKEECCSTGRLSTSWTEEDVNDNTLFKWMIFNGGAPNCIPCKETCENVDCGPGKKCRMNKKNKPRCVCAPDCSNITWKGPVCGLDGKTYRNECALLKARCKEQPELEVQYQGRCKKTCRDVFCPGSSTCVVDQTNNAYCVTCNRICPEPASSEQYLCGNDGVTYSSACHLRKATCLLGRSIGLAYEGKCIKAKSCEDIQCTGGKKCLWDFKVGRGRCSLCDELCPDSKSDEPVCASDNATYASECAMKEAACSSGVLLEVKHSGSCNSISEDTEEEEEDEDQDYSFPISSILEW
# [6] = molecular target: Fibroblast growth factor 2 (Homo sapiens) (UniProt P09038); assay: FGF2 binders on small-molecule microarrays, primary screen, biochemical, small-molecule microarray, 635/667 nm fluorescence (AID 1133); settings: small-molecule microarray binding, FGF2, fluorescence 635/667; higher = more signal
# Chain of Fibroblast growth factor 2 (Homo sapiens) (P09038 whole entry, looked up): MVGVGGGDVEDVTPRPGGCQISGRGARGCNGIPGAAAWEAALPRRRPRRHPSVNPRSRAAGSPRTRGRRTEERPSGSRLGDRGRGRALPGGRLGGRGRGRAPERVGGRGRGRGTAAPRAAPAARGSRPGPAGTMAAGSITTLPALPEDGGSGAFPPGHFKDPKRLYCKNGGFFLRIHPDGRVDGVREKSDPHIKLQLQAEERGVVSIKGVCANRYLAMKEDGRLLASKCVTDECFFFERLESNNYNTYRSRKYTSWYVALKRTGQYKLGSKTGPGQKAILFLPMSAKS
# [7] = mitochondrial membrane potential change in A549 cells, profiling panel, cell-based, JC-1 fluorescence, basal, 24 h, 100 nL (AID 1138); settings: higher = more signal;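 note: A549 lung adenocarcinoma cells under basal conditions with no added stimulus; test concentration not given here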
# Lefty1 = Lefty1 binders on small-molecule microarrays, primary screen, biochemical, small-molecule microarray, 635/667 nm fluorescence (AID 1139); settings: small-molecule microarray binding, fluorescence 635/667; higher = more signal
# [8] = tested on: wheat germ agglutinin (Triticum aestivum), Alexa647-labelled; assay: wheat germ agglutinin binders on compound microarrays, profiling panel, artefact control for SMM control-protein annotation, biochemical, small-molecule microarray, 635/667 nm fluorescence (AID 1140); settings: WGA-A647 binding, 635 nm fluorescence, higher = more signal;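 note: score merges 667 nm feature emission with signal to noise over triplicate slides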
# [9] = molecular target: Luciferin 4-monooxygenase (Photinus pyralis) (UniProt P08659); assay: firefly luciferase enzyme inhibitors, primary screen, biochemical, luminescence, purified enzyme, 2006 set (AID 1141); settings: SteadyGlo luminescence, 30 min, higher = more signal, called active from +8 up or from −8 down;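 note: cell-free assay with purified firefly luciferase at 100 ng per well in PBS; test concentration not given here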
# Chain of Luciferin 4-monooxygenase (Photinus pyralis) (P08659 whole entry, looked up): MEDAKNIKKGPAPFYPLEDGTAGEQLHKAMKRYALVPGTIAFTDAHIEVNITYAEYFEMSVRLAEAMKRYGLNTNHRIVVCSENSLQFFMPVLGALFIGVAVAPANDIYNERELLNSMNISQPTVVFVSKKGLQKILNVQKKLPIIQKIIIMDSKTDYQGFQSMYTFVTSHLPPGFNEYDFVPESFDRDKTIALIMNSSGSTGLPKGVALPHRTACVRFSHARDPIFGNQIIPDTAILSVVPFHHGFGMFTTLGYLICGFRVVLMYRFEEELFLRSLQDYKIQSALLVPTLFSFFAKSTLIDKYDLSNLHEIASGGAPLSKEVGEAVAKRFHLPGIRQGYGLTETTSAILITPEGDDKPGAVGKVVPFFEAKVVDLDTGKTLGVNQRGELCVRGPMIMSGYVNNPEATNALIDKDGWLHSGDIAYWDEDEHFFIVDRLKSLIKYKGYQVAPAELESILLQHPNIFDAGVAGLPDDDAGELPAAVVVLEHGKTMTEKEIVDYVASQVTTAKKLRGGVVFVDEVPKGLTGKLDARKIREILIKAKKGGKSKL
Structure (SMILES),composite z-score [1],composite z-score [2],composite z-score [3],composite z-score [4],composite z-score [5],composite z-score [6],z-score [7],composite z-score (Lefty1),composite z-score [8],z-score [9]
CN(C)CCCN1C(=O)[C@@]2(c3ccc([N+](=O)[O-])cc3)CC(=O)N(C3CCCCC3)[C@@H]2c2ccc(CO)cc21,0.0598,-1.05,-0.042,-0.916,0.0687,0.836,-0.493,-0.262,0.12,1.2 (inactive)
COC(=O)[C@@]1(Cc2ccccc2)[C@H]2c3cc(C(=O)N(C)C)n(Cc4cc(F)c(F)c(F)c4)c3C[C@H]2CN1C(=O)c1ccccc1,2.19,1.22,0.692,0.832,0.83,-0.311,-0.322,-0.807,0.418,1.78 (inactive)
[N-]=[N+]=NCc1ccccc1[C@@H]1OC(c2ccc(OCCCO)cc2)=N[C@]1(Cc1ccccc1N=[N+]=[N-])C(N)=O,1.81,1.26,0.73,1.01,1.28,0.853,0.737,-0.173,1.31,-3.4 (inactive)
COc1ccc(C(=O)Nc2cccc(CN3C(=O)[C@@]4(O[C@@H](CCn5cc([C@H](O)c6ccccc6)nn5)[C@H]([Si](C)(C)c5ccc(OC)cc5)[C@H]4C)c4ccccc43)c2)cc1,0.669,0.138,0.638,0.528,1.19,0.612,-0.175,1.01,0.443,0.39 (inactive)
COC(=O)[C@@]1(Cc2ccc(OC)cc2)[C@H]2c3cc(C(=O)N(C)C)n(CCSCCO)c3C[C@H]2CN1C(=O)c1ccccc1,0.957,1.32,1.68,0.971,0.108,-0.569,-0.399,-1.03,0.515,-0.572 (inactive)
CC(c1ccccc1)C(O)C1C=CC2C(=O)N(Cc3ccccc3)C(=O)C2N1n1cnnc1 (stereo not given),0.509,0.914,0.146,0.654,0.374,0.408,-1.27,-0.133,0.532,1.52 (inactive)
[N-]=[N+]=NCc1ccccc1[C@H]1OC(c2ccc(OCCCO)cc2)=N[C@@]1(Cc1ccccc1)C(=O)O,1.97,0.762,0.551,0.472,1.31,1.42,-0.0378,0.195,0.611,-0.0016 (inactive)
[N-]=[N+]=NCc1ccccc1C[C@]1(C(=O)NCc2ccccc2)COC(c2ccc(OCCCO)cc2)=N1,0.519,1.16,1.11,0.948,0.101,0.661,-0.221,-0.0991,0.762,-0.169 (inactive)
COC(=O)c1c(CC[C@@H](CO)NC(=O)Nc2ncn[nH]2)oc(C(=O)Cc2ccccc2)c1C(=O)OC,0.936,0.466,0.108,0.915,1.08,1.58,-0.491,0.895,0.467,1.03 (inactive)
CN1C(=O)C2C=CC(C(O)c3ccc(Br)cc3)N(Nc3ccccc3)C2C1=O (stereo not given),-0.233,-0.426,0.1,-0.23,-1.12,-1.22,-0.101,-1.33,0.387,-1.11 (inactive)
CC(C)C(O)C1C=CC2C(=O)N(C)C(=O)C2N1N1CCCCC1 (stereo not given),-0.0134,1.11,0.776,0.447,0.336,0.329,-0.115,-0.146,0.763,-0.686 (inactive)
COCCOC(=O)N1C(=O)[C@@]2(c3ccccc31)[C@H](c1ccc(O)cc1)N1[C@H](c3ccccc3)[C@H](c3ccccc3)OC(=O)[C@H]1[C@@H]2C(N)=O,-0.445,-0.218,-0.046,-1.35,-0.601,-0.239,0.181,-0.0341,-0.0601,-0.144 (inactive)
C=CCNC(=O)[C@H]1[C@@H]2C(=O)O[C@@H](c3ccccc3)[C@@H](c3ccccc3)N2[C@@H](c2ccc(OCCO)cc2)[C@]12C(=O)N(C(=O)OCCOC)c1ccc(C#CC3(O)CCCCCC3)cc12,0.632,1.21,1.32,0.888,1.36,1.58,0.208,1.47,0.777,-1.86 (inactive)
O=C(CS)NCCCCCNC(=O)[C@H]1C[C@H]2C(=O)N[C@@H](Cc3ccccc3)C(=O)N2[C@H]1c1cccc(OCCO)c1,2.51,1.16,0.181,0.748,1.37,1.77,1.17,1.45,0.788,-2.3 (inactive)
CCCCN1CC=CC23O[C@@H]4C=CCCOC(=O)C4[C@H]2C(=O)N(CCCO)[C@@H]3C1=O (stereo not given in full),-1.31,-1.79,-0.274,-1.42,0.274,-0.469,-1.13,-0.439,-1.45,-0.11 (inactive)
O=C1O[C@@H](c2ccccc2)[C@@H](c2ccccc2)N2[C@@H](c3ccc(O)cc3)[C@]3(C(=O)Nc4ccccc43)[C@@H](C(=O)NC[C@H](O)c3ccccc3)[C@H]12,2.07,-0.366,0.0943,-0.406,1.02,0.797,0.411,0.266,0.0576,0.807 (inactive)
COc1ccc([Si](C)(C)[C@H]2[C@H](CC(=O)N3CCC[C@H]3CO)O[C@@]3(C(=O)N(c4ccccc4)c4ccccc43)[C@@H]2C)cc1,0.318,0.0005,0.223,-0.445,0.813,0.441,0.16,0.992,0.0807,0.72 (inactive)
COCCCNC(=O)[C@]1(Cc2ccccc2N=[N+]=[N-])N=C(c2ccc(OCCCO)cc2)O[C@@H]1c1ccccc1CN=[N+]=[N-],2.33,1.22,0.631,0.947,1.35,0.449,-0.418,0.231,1.12,-2.5 (inactive)
O=c1cccc(-c2ccc3ccccc3c2)o1,-0.829,-0.788,-0.179,-0.656,0.305,-0.276,1.14,-0.123,-0.276,-2.88 (inactive)
[N-]=[N+]=Nc1ccccc1[C@@H]1OC(c2ccc(OCCCO)cc2)=N[C@]1(CCS(=O)(=O)c1ccccc1)C(=O)O,1.12,1.22,0.688,1.03,1.25,0.933,-1.83,0.874,0.867,-15.1 (active)
O=C1O[C@@H](c2ccccc2)[C@@H](c2ccccc2)N2[C@@H](c3ccc(O)cc3)[C@]3(C(=O)Nc4ccc(C#CCCO)cc43)[C@@H](C(=O)O)[C@H]12,2.29,0.18,0.894,0.925,1.2,-0.196,0.889,-0.22,1.34,-1.18 (inactive)
COCCCNC(=O)[C@@]1(Cc2ccccc2I)c2ccccc2C(=O)N(Cc2ccccc2)[C@H]1c1ccc(CO)cc1,0.536,-0.726,-0.548,-1.03,-1.6,-1.21,1.28,-1.94,-1.27,-0.751 (inactive)
NC(=O)[C@]1(Cc2ccccc2)N=C(c2ccc(OCCCO)cc2)O[C@@H]1c1ccccc1,1.15,1.12,0.246,0.977,0.368,-0.555,-1.04,-0.524,1.05,-0.354 (inactive)
CC1(C)C(=O)C(c2ccccc2)=C2CN3C(=O)N(CCc4ccccc4)C(=O)C3(Cc3ccccc3)C=C21 (stereo not given),0.323,1.14,0.369,0.119,0.552,-0.492,0.19,-0.378,1.03,0.245 (inactive)
CCCNC(=O)[C@@]1(C)c2ccccc2C(=O)N(Cc2ccc(OC(F)(F)F)cc2)[C@H]1c1ccc(CO)cc1,-0.607,1.11,0.275,0.264,0.778,0.557,1.07,-0.526,0.419,-0.166 (inactive)
[N-]=[N+]=NCc1ccccc1[C@H]1OC(c2ccc(OCCCO)cc2)=N[C@@]1(Cc1ccccc1)C(=O)NCC(O)CO (stereo not given in full),1.86,1.25,1.08,0.726,0.474,-0.0723,1.2,-0.994,0.486,0.142 (inactive)
COc1ccc([Si](C)(C)[C@H]2[C@H](CC(=O)N3Cc4ccccc4C[C@H]3CO)O[C@@]3(C(=O)N(Cc4cccc(I)c4)c4ccccc43)[C@@H]2C)cc1,1.67,0.0688,-0.706,0.321,1.57,2.13,-0.0488,1.64,0.539,-0.63 (inactive)
